Among the data in PubChem BioAssay AID2283105 (EPA ToxCast) are AC50 values, retold here.

Active and inactive are the calls of the source. The calls were made as follows: active = hit-call score of the fitted dose curve at least 0.9, where 1 is the maximum; inactive = score below 0.9.

This assay concerns the target human CYP2E1, CYP2E1 (gene 1571) (UniProt P05181). Description: NVS_ADME_hCYP2E1: NovaScreen (NVS) CYP450-related Enzyme Activity (ADME) Assay for human CYP2E1. The protocol: NVS_ADME_hCYP2E1 is a biochemical, single-readout assay that uses extracted gene-proteins in a cell-free assay. Measurements were taken 0.5 hour after chemical dosing in a 96-well plate.NVS_ADME_hCYP2E1 is one of one assay component(s) measured or calculated from the NVS_ADME_hCYP2E1 assay. It is designed to make measurements of enzyme activity, a form of enzyme reporter, as detected with fluorescence intensity signals by Fluorescence technology.Data from the assay component NVS_ADME_hCYP2E1 was analyzed into 1 assay endpoint. This assay endpoint, NVS_ADME_hCYP2E1, was analyzed in the positive analysis fitting direction relative to Acetonitrile as the negative control and baseline of activity. Using a type of enzyme reporter, loss-of-signal activity can be used to understand changes in the enzymatic activity as they relate to the gene CYP2E1. Furthermore, this assay endpoint can be referred to as a primary readout, because this assay has produced multiple assay endpoints where this one serves a enzymatic activity function. To generalize the intended target to other relatable targets, this assay endpoint is annotated to the cyp intended target family, where the subfamily is xenobiotic metabolism. […]

Chain of human CYP2E1, CYP2E1 (gene 1571) (P05181 whole entry, looked up): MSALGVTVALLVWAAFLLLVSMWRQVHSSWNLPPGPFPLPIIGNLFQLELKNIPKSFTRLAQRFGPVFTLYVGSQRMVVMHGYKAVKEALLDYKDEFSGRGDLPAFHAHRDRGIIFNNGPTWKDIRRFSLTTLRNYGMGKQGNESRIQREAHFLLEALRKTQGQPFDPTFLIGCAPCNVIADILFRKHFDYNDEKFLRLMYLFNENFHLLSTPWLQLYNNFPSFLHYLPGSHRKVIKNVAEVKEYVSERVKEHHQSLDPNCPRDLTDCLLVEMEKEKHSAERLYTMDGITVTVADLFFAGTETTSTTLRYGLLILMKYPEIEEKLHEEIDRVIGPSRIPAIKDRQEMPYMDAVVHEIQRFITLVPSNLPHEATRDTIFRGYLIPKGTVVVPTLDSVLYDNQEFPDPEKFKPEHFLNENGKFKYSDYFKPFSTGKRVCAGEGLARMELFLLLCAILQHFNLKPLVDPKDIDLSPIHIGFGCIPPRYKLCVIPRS

As to `N#CSCSc1nc2ccccc2s1`, the half-maximal activity concentration (AC50) is 5.32 µM (active).
